# In PubChem BioAssay:
# Calls of active or inactive are those of the source. The rule behind the calls is not given here.
# Target: Pantothenate synthetase (Mycobacterium tuberculosis (strain ATCC 25618 / H37Rv)) (UniProt P9WIL5)
# Experiment: Recombinant Mtb pantothenate synthetase (PanC) inhibitors, coupled enzyme, confirmatory (AID 375);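 note: 0% = full reaction with vehicle and 100% = no enzyme background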
# Settings: coupled enzyme assay; at 10 µM, stronger effect = higher value
# Pantothenate synthetase (Mycobacterium tuberculosis (strain ATCC 25618 / H37Rv)), sequence (P9WIL5 whole entry, looked up): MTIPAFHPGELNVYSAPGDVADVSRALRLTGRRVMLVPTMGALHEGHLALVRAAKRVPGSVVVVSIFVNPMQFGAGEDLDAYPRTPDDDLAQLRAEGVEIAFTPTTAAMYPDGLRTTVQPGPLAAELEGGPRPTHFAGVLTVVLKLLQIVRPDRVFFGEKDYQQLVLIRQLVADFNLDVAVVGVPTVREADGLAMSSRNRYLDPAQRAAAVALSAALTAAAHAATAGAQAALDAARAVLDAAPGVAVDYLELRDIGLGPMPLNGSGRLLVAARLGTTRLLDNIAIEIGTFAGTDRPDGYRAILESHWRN
row,Compound,inhibition
1,CN(CCCNC(=O)c1cn(C)c2ccc(S(=O)(=O)N(C)C)cc2c1=O)c1ccccc1,4% (inactive)
2,C=CCn1c(SCC(=O)Nc2cccc(OC)c2)nnc1-c1cccnc1,0% (inactive)
3,C=CCSc1nnc2n(CCc3ccccc3)c(=O)c3c4c(sc3n12)COC(C)(C)C4,0% (inactive)
4,CC(C)C(NC(=O)c1ccc(S(=O)(=O)N2CCOCC2)cc1)c1nc2ccccc2[nH]1 (stereo not given),0% (inactive)
5,O=C1CCN(C(=O)c2ccccc2)C2CCCCC12 (stereo not given),0% (inactive)
6,Cc1csc(NC(=O)CCS(=O)(=O)c2ccc(Br)cc2)n1,2% (inactive)
7,CCOC(=O)c1c(COC(=O)c2ccco2)nc2ccccc2[n+]1[O-],0% (inactive)
8,CCOC(=O)c1ccc(Oc2cc(C)nc(SC)n2)cc1,0% (inactive)
9,Cc1ccc(F)cc1NC(=O)C1CCCN(c2ncccn2)C1 (stereo not given),7% (inactive)
10,CCCCCC(=O)N(CN1C(=O)CCC1=O)c1ccccc1,5% (inactive)
11,O=C(CCCCn1c(=O)c2ccccc2n(Cc2ccc(Cl)cc2)c1=O)NCc1ccco1,0% (inactive)
12,COc1ccc(-c2cnc(SCC(=O)Nc3ccc4c(c3)OCO4)n2Cc2ccco2)cc1,0% (inactive)
13,CCOC(=O)N1CCC(NC(=O)c2ccc3nc(N4CCOCC4)sc3c2)CC1,5% (inactive)
14,C1COC(NC(C2CC2)C2CC2)=N1,4% (inactive)
15,CCOC(=O)c1c(C)oc2c1c(C(c1ccncc1)N1CCOCC1)c(O)c1ccccc12 (stereo not given),0% (inactive)
16,Cc1nnc(Nc2ccccn2)c2ccccc12,0% (inactive)
17,COc1ccccc1NC(=O)N(C1CCCC1)C1CCN(C(C)=O)CC1,1% (inactive)
18,O=C(CCn1c(=O)c2sccc2n(CC(=O)NCc2ccco2)c1=O)NCc1ccccc1,3% (inactive)
19,O=C(CSCCSCC(=O)c1ccco1)c1ccco1,0% (inactive)
20,CC1CCN(S(=O)(=O)c2cccc(C(=O)Nc3ccccn3)c2)CC1,0% (inactive)

row,Compound,inhibition
1,CCCCc1n[nH]c2c1C(=O)CC(C)(C)C2,0% (inactive)
2,c1cnn(-c2cc(N3CCOCC3)ncn2)c1,0% (inactive)
3,COc1ccc(OC(C)C(=O)N2CC(C)OC(C)C2)cc1 (stereo not given),10% (inactive)
4,Cc1cc2c(cc(C(=O)NCc3cccnc3)n2Cc2ccc(Cl)cc2)o1,4% (inactive)
5,COc1ccc(N2CCN(CCCNS(=O)(=O)c3c(C)noc3/C=C/N(C)C)CC2)cc1,15% (inactive)
6,O=C1CCC(=O)N1OCCCOc1ccc(Br)cc1Cl,0% (inactive)
7,CCOc1ccccc1OCC(=O)NCc1ccco1,0% (inactive)
8,CCOC(=O)Nc1ccc2c(c1)N(C(=O)OCCN(C)C)c1ccccc1CC2,3% (inactive)
9,Cc1ccc(NC(=O)COC(=O)c2ccn(C)n2)cc1,0% (inactive)
10,O=C(Nc1c(C(=O)NCc2ccco2)cnn1-c1ccccc1)c1ccc(F)cc1,2% (inactive)
11,CCCCOc1ccccc1C(=O)NCCCC(=O)O,0% (inactive)
12,COc1ccc(OC)c(C2C3=C(CCCC3=O)Nc3c2c(=O)n(C)c(=O)n3C)c1 (stereo not given),0% (inactive)
13,COC(=O)CN(c1ccc(C)c(Cl)c1)S(C)(=O)=O,0% (inactive)
14,CC1CC(C)CN(Cc2nc3c(c(=O)n(C)c(=O)n3C)n2Cc2ccccc2Cl)C1 (stereo not given),0% (inactive)
15,CC(C)(C)n1nnnc1C(c1cccc(C#N)c1)N1CCC(Cc2ccccc2)CC1 (stereo not given),2% (inactive)
16,O=C(Nc1ccc(N2CCOCC2)c(F)c1)c1ccncc1,0% (inactive)
17,CCCCOc1ccc(-c2nnn(CC(=O)Nc3ncc(CC(=O)OCC)s3)n2)cc1,2% (inactive)
18,CCCc1cc(=O)oc2c(C)c3occ(C)c3cc12,1% (inactive)
19,O=C(c1cccnc1NCc1ccccc1)N1CCOCC1,0% (inactive)
20,OC(CN1CCOCC1)Cn1c(-c2cccc(Cl)c2)nc2ccccc21 (stereo not given),4% (inactive)
